Hits are enriched below; roughly 1.2% of the tested compounds scored in any of these assays.
MEP2-GFP yeast: modulators of MEP2-GFP levels in yeast, primary screen, S. cerevisiae, multiplex flow cytometry, MLPCN library. S. cerevisiae MEP2-GFP strain, 3 h; 100% = DMSO control level. GFP response vs DMSO, % at 10 µM. 330,000 tested, 0.51% active. AID 2016, 2009;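 active = GFP response versus DMSO above a set limit, roughly screen mean plus 3 SD, cut at about 180% in these data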;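 note: median GFP fluorescence of the barcode-gated MEP2-GFP cells per well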
DSG3 Ab inh: inhibitors of pemphigus antibody binding to DSG3, primary screen, biochemical, bead-based, flow cytometry, scFv-GFP | Desmoglein-3 (Homo sapiens), P32926 | DSG3-coupled beads, scFv-anti-DSG3-GFP binding; active compounds read low | binding (percent of control), % at 10 µM | 310,000 tested, 0.48% active;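 active = binding more than 3 SD below its plate's average and above zero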;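 note: hits lower antibody fragment binding to DSG3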
Target sequence (P32926 whole entry, looked up, the tested form may be a part): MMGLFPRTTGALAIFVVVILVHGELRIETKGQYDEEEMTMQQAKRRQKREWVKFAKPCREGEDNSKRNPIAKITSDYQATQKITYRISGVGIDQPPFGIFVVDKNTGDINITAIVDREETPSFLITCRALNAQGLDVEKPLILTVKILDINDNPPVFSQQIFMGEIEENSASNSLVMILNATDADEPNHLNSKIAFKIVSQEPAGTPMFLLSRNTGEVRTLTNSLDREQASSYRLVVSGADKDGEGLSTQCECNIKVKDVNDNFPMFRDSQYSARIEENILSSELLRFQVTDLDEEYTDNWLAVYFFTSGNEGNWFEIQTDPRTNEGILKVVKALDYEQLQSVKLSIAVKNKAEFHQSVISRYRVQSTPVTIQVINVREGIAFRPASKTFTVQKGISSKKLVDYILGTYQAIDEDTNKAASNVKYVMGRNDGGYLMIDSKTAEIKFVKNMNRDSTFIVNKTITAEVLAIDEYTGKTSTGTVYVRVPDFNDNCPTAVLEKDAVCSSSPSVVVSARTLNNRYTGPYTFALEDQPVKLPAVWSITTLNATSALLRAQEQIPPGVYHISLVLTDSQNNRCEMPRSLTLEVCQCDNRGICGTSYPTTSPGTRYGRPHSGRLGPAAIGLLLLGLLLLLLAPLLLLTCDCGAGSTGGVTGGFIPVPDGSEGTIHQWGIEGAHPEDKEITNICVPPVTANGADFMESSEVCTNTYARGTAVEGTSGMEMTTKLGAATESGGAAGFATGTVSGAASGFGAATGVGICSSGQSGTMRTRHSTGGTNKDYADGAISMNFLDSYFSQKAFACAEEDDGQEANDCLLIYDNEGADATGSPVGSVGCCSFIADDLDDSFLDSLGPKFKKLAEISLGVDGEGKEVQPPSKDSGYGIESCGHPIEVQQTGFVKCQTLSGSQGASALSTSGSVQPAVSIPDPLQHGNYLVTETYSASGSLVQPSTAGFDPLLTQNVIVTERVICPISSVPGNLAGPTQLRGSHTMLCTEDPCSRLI
AGP1-GFP MLPCN: modulators of AGP1-GFP expression in yeast TOR pathway, primary screen, cell-based, multiplex flow cytometry, S. cerevisiae, MLPCN library; 320,000 tested, 0.02% active; AID 2066, 2009; GFP response vs DMSO, % at 10 µM; 3 h; GFP as percent of DMSO wells;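 active = GFP response relative to DMSO above a set limit, near screen average plus 3 SD, cut at about 150% in these data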;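 note: median GFP channel fluorescence of the gated AGP1 strain per well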
LAP4 TOR yeast: modulators of LAP4-GFP expression in yeast, primary screen, S. cerevisiae, multiplex flow cytometry, MLPCN library; 3 h; median GFP as percent of DMSO wells; GFP response vs DMSO, % at 10 µM; 320,000 tested, 0.34% active;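 active = GFP response vs DMSO above a set limit, about the screen mean plus 3 SD, cut at about 150% in these data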
CIT2-GFP yeast: modulators of CIT2-GFP expression in yeast, primary screen, S. cerevisiae, GFP fusion, multiplex flow cytometry, MLPCN library. S. cerevisiae CIT2-GFP strain, 3 h; 100 means same as DMSO wells. GFP response vs DMSO, % at 10 µM. 320,000 tested, 0.065% active. AID 2029, 2009;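 active = GFP response relative to DMSO above a set limit, near the screen mean plus 3 SD, cut at about 150% in these data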;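 note: ratio of well median GFP fluorescence to mean of DMSO wells on the plate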
RPL19A TOR yeast: RPL19A-GFP expression modulators in yeast, primary screen, cell-based, S. cerevisiae, multiplex flow cytometry, MLPCN. percent response vs DMSO, % at 10 µM. S. cerevisiae RPL19A-GFP strain, 3 h; active compounds read low. 330,000 tested, 0.3% active;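 active = percent response vs DMSO below 50%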;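 note: median channel GFP fluorescence of the barcoded RPL19A-GFP strain; lower means less RPL19A-GFP as with rapamycin TOR inhibition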
LAP4-GFP pick2: LAP4-GFP expression modulators in yeast, confirmation, cell-based, second cherry pick, flow cytometry. shares compounds with LAP4 TOR yeast. S. cerevisiae LAP4-GFP strain, 3 h. GFP response vs DMSO, % at 10 µM. 590 tested, 20% active;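 active = GFP signal as percent of the solvent control above about 150%, meaning raised reporter expression, limit read from the data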
MEP2 cherry2: modulators of MEP2-GFP levels in yeast, confirmation, S. cerevisiae, flow cytometry GFP, second cherry picks; S. cerevisiae MEP2-GFP strain, 3 h; shares compounds with LAP4 TOR yeast; GFP response vs DMSO, % at 10 µM; 590 tested, 10% active; AID 2622, 2010;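 active = GFP signal above 150% of the solvent control wells, that is a rise of more than half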;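 note: median channel GFP fluorescence of all gated yeast cells per well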
RPL19A GFP CP2: RPL19A-GFP modulators in TOR pathway yeast, confirmation, cell-based, S. cerevisiae, flow cytometry, second cherry pick. 590 tested, 3% active. shares compounds with LAP4 TOR yeast. S. cerevisiae RPL19A-GFP strain, 3 h; active compounds read low; 100% means same as DMSO wells. GFP response vs DMSO, % at 10 µM;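 active = under 65% GFP response relative to DMSO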;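 note: median GFP channel fluorescence per well over the all cells gate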
CIT2-GFP pick2: modulators of CIT2-GFP expression in yeast, confirmation, flow cytometry, second cherry pick, single plex; shares compounds with LAP4 TOR yeast; S. cerevisiae CIT2-GFP strain, 3 h; DMSO control wells read 100%; GFP response vs DMSO, % at 10 µM; 590 tested, 8% active; AID 2624, 2010;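 active = GFP response vs DMSO above about 150%, limit read from the data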;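 note: median green fluorescence per well over all gated yeast cells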
AGP1 GFP CP2: AGP1-GFP expression modulators, hit retest, confirmation, cell-based, flow cytometry, S. cerevisiae, cherry pick set 2 | shares compounds with LAP4 TOR yeast | S. cerevisiae AGP1-GFP strain, 3 h | percent response vs DMSO, % at 10 µM | 590 tested, under 10 active;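 active = over 150 percent of DMSO response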;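 note: median GFP channel fluorescence over all cells without mother daughter split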
s288c autofluor: compound autofluorescence in yeast s288c, dose response, artefact control for yeast TOR pathway GFP screen, s288c strain; shares compounds with LAP4 TOR yeast; S. cerevisiae s288c, 520 nm autofluorescence, flow cytometry, 3 h; active compounds read high; zero means same as solvent-only cells; fluorescence change (kMESF span) at 33 µM; 610 tested, under 10 active; AID 2757, 2010;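 active = fluorescence span over the dose series, or activity score, above about 33, limit read from the data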
s288c autofl DR: autofluorescence of compounds in yeast s288c, dose response, artefact control for yeast TOR pathway GFP screen, primary hits, KU SAR, s288c parental. shares compounds with LAP4 TOR yeast. S. cerevisiae s288c parental, compound autofluorescence, flow cytometry, 3 h. fluorescence change (span) at 33 µM. 110 tested, under 10 active. AID 488829, 2010;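 active = fluorescence change span, or the activity score built from it, above 25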
TORC1 bypass gr: wild-type yeast growth inhibition sparing TORC1 bypass cells, mechanism study for yeast TOR pathway GFP screen, BY4741 wild type, TORC1 bypass strain; growth rating (0-3) at 30 µM; 120 tested, under 10 active; shares compounds with LAP4 TOR yeast; S. cerevisiae BY4741 spot growth rating, 48-72 h; active compounds read low; AID 504456, 2011;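 active = growth rating at most 1 for wild type yeast while the TORC1 bypass strain still grows fully, rated 3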
Numbers stand for hits; i = inactive; ? = inconclusive; nt = not tested or not shown; + = active, no number.

SMILES | MEP2-GFP yeast | DSG3 Ab inh | AGP1-GFP MLPCN | LAP4 TOR yeast | CIT2-GFP yeast | RPL19A TOR yeast | s288c autofluor | others
COc1ccc(CCNC(=O)CC(C)S(=O)(=O)c2ccc3c(c2)NC(=O)CO3)cc1OC (configuration not stated) | i | ? | i | i | i | i | nt
Cc1ccc(C)c(N(C(=O)c2snc(C(N)=O)c2N)C(C(=O)NCC2CCCO2)c2ccc(C)o2)c1 (configuration not stated) | i | nt | i | i | i | i | nt
CCC(=O)Nc1ccc(NC(=O)c2cc3ccccc3o2)cc1 | i | i | i | i | i | i | i
COC(=O)C(C)NC(=O)C12CC3CC(C1)CC(c1ccc(C)cc1)(C3)C2 (configuration not stated) | i | i | i | i | i | i | nt
COc1ccccc1-c1cc(Nc2cc(C)[nH]n2)nc(NCc2ccccc2)n1 | nt | nt | nt | nt | nt | nt | nt | TORC1 bypass gr=i
Cc1cc(C)c2c(N)c(C(=O)NN)sc2n1 | i | i | i | i | i | i | nt
COc1ccc(NC(=O)Cn2nnc(-c3ccccc3NC(=O)c3ccco3)n2)cc1 | i | i | i | i | i | i | nt
Cc1c(NC2=C(Cl)C(=O)N(c3ccccc3)C2=O)c(=O)n(-c2ccccc2)n1C | i | i | i | i | i | i | i
O=C(COC(=O)/C=C/c1cccc(F)c1)NC1CCCC1 | i | i | i | i | i | i | nt
C[C@@H]1CN([C@@H](C)CO)C(=O)CCCn2nncc2CO[C@@H]1CN(C)S(=O)(=O)c1ccc2ccccc2c1 | nt | i | nt | nt | nt | nt | nt
Cc1nc2c(cnn2CCO)c(=O)[nH]1 | nt | i | nt | nt | nt | nt | nt
O=C(c1ccc(C(F)(F)F)cc1)C1CCCN(C(=O)CCc2ccncc2)C1 (configuration not stated) | i | nt | i | i | i | i | nt
O=C(C(=O)N1CCN(c2ccc([N+](=O)[O-])cc2)CC1)c1cn(CC(=O)N2CCOCC2)c2ccccc12 | i | i | i | i | i | i | nt
Cc1ccc(Nc2cc(C)nn2-c2nc(C)cc(C)n2)cc1 | i | i | i | i | i | i | nt
Cc1nc(SCC(=O)N2CCCCCC2)c2c(=O)n(C)c(=O)n(CC(C)C)c2n1 | nt | i | nt | nt | nt | nt | nt
CCC(=O)Oc1oc(-c2ccccc2)nc1C=Nc1ccccc1OC | i | i | i | i | i | i | i
COc1ccc(NC2=C(Cl)C(=O)N(CCc3ccccc3)C2=O)cc1 | i | i | i | i | i | i | i
Cc1cc(NC(=O)CCC(=O)N(c2ccccc2)C(C)C(=O)NC2CCCC2)no1 (configuration not stated) | i | i | i | i | i | i | nt
C/C(=N\NC(=O)c1c(Cl)cnn1C)c1cccnc1 | nt | i | nt | nt | nt | nt | nt
O=C(Nc1ccc(F)cc1)Nc1ccc(S(=O)(=O)N2CCCC2)cc1 | i | i | i | i | i | i | nt
CCOCCCNC(=O)C1CCCN(S(=O)(=O)c2cccc3nsnc23)C1 (configuration not stated) | i | i | i | 234.3 | i | i | nt | LAP4-GFP pick2=i;MEP2 cherry2=i;RPL19A GFP CP2=i;CIT2-GFP pick2=i;AGP1 GFP CP2=i
Cn1ncc(S(=O)(=O)Cc2ccccc2)c(Cl)c1=O | i | i | i | 161 | i | i | i | s288c autofl DR=i;TORC1 bypass gr=i
CCOC(=O)CS(=O)(=O)c1nc(-c2ccc(F)cc2)cc(C(F)(F)F)n1 | i | i | i | 172 | i | i | i
O=C(COc1ccccc1)N1CCN(c2ncnc3c2cnn3-c2ccccc2)CC1 | 190 | i | i | i | i | i | i
O=C(O)Cn1cc(/C=C/[N+](=O)[O-])c2ccccc21 | i | i | i | i | i | i | nt
O=C(COC(=O)/C=C/c1cccc(F)c1)NC(=O)NC1CCCC1 | i | i | i | 164 | i | i | nt | LAP4-GFP pick2=i;MEP2 cherry2=i;RPL19A GFP CP2=i;CIT2-GFP pick2=i;AGP1 GFP CP2=i
CNC(=O)c1c(O)c2cccc3c2n(c1=O)CC3 | i | i | i | i | i | i | nt
CC(C)C[C@@H](CN1C(=O)C(=O)NC[C@@H]1CC(C)C)NC(=O)Cc1ccccc1 | i | i | i | i | i | i | nt
COc1ccc(C)cc1S(=O)(=O)NCC(c1ccco1)N1CCc2ccccc2C1 (configuration not stated) | i | i | i | i | i | i | nt
COc1ccc(NC(=S)N2CCC(C(=O)c3ccc(F)cc3)CC2)cc1 | nt | i | nt | nt | nt | nt | nt
